Records with an inconclusive call do not appear. Entries that show only a call come without a potency. Activity calls are given as the source filed them. Unless noted, calls follow the shape of the full dose curve.
How the values were obtained:
[1] = Natriuretic polypeptide receptor (hNpr1) antagonism - Pilot counterscreen GloSensor control cell line (AID 1347045); also: potency is read from the fitted curve at half-maximal effect
Outline: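 HEK293 cells carrying the GloSensor cGMP sensor (GIP/pGS-40F) were loaded with 2% GloSensor reagent for 2 h, exposed to compounds for 30 min, and then stimulated with 50 uM sodium nitroprusside for 20 min at room temperature.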

[2] = target: Atrial natriuretic peptide receptor 1 (Homo sapiens) (UniProt P16066); test: Natriuretic polypeptide receptor (hNpr1) antagonism - Pilot screen (AID 1347049);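 also: agonist-evoked cGMP luminescence read 20 min after hNppA addition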; also: potency is read from the fitted curve at half-maximal effect
Outline: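 HEK293 cells expressing hNpr1 and GloSensor cGMP luciferase, 1500/well, loaded with 2% GloSensor reagent 2 h, compound 30 min at room temperature; luminescence read before and 20 min after 0.1 nM hNppA stimulation.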

[3] = target: Atrial natriuretic peptide receptor 2 (Homo sapiens) (UniProt P20594); test: Natriuretic polypeptide receptor (hNpr2) antagonism - Pilot subtype selectivity assay (AID 1347050); also: potency is read from the fitted curve at half-maximal effect
Outline: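 HEK293 cells expressing hNpr2 and a GloSensor cGMP luciferase sensor, 1500/well, preloaded 2 h with 2% GloSensor reagent, compound 30 min, then 1 nM hNppC for 20 min. Antagonism from luminescence after versus baseline pre-read; LOPAC in 1:5 titrations.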

[4] = target: T1, Tyrosine-protein phosphatase non-receptor type substrate 1 (Homo sapiens) + Leukocyte surface antigen CD47 (Homo sapiens) (UniProt P78324+Q08722); test: CD47-SIRPalpha protein protein interaction - LANCE assay qHTS validation (AID 1347057; active = well fitted curve in the direction sought with a large enough effect in the signal ratio, with a control signal flat, not every such curve was filed as active; the % refers to the signal ratio; also: series mostly up to about 38 µM)
Outline: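 First, His-tagged CD47 and Eu-labelled anti-His antibody met the compound for 30 min; next, site-specifically biotinylated SIRPalpha was added for 30 min; finally streptavidin-APC was added before reading the TR-FRET ratio.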

[5] = target: T1, Tyrosine-protein phosphatase non-receptor type substrate 1 (Homo sapiens) + Leukocyte surface antigen CD47 (Homo sapiens); test: CD47-SIRPalpha protein protein interaction - Alpha assay qHTS validation (AID 1347059; active = well fitted curve in the direction sought with a large enough effect; an effect the other way counts as inactive or inconclusive;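 also: bead proximity luminescence from CD47 binding SIRPalpha after compound preincubation with SIRPalpha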)
Outline: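 Biotinylated Avi-tagged SIRPalpha (25 nM) preincubated 30 min with compound, then His-tagged CD47 (12.5 nM) added 30 min; AlphaScreen with Ni-NTA acceptor and streptavidin donor beads. PBS pH 7.4, 0.05% IGEPAL, room temperature; 7-point titrations.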

[6] = NS1 protein of Zika virus - qHTS assay to identify small molecule inhibitors in human HEK 293 cells (AID 1347053; active = well fitted curve in the direction sought with a large enough effect; an effect the other way counts as inactive or inconclusive; also: series mostly up to about 46 µM; nearly all actives have a fitted effect of over 55% in size)
Outline: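 HEK 293 cells, seeded 20 h at 37 C, were pretreated with compound 1 h, then infected with ZIKV MR766 (MOI = 0.5) for 24 h. NS1 was read by TR-FRET with two anti-NS1 antibodies, normalized to uninfected and infected wells.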

[7] = target: T1, Tyrosine-protein phosphatase non-receptor type substrate 1 (Homo sapiens) + Leukocyte surface antigen CD47 (Homo sapiens); test: CD47-SIRPalpha protein protein interaction - HTRF assay qHTS validation (AID 1347058; active = well fitted curve in the direction sought with a large enough effect in the signal ratio, not every such curve was filed as active; the % refers to the signal ratio;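 also: recombinant soluble extracellular CD47 with His tag and biotinylated SIRPalpha domains; series mostly up to about 38 µM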)
Outline: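 TR-FRET read (Ch1/Ch2 ratio) of soluble extracellular CD47 and Avi-biotinylated SIRPalpha domains in PBS pH 7.4 with 0.05% IGEPAL; 7-point compound titration. Sequential 30 min room-temperature steps; non-biotinylated SIRPalpha as control inhibitor.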

[8] = target: Parathyroid hormone/parathyroid hormone-related peptide receptor (Homo sapiens) (UniProt Q03431); test: qHTS for PTHR1 Agonists: Optimization Screen against the NCGC LOPAC library (AID 1347079; active = well fitted curve in the direction sought with a large enough effect; an effect the other way counts as inactive or inconclusive;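 also: GloSensor cAMP luminescence in HEK-293 GP2 cells expressing human PTHR1 with IBMX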)
Outline: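 Compounds were tested across a qHTS titration. PTHR1-expressing GP2 cells report cAMP rises via GloSensor luminescence after 1 hr compound exposure at 37C with IBMX present.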

Sequence of Atrial natriuretic peptide receptor 2 (Homo sapiens) (P20594 whole entry, looked up): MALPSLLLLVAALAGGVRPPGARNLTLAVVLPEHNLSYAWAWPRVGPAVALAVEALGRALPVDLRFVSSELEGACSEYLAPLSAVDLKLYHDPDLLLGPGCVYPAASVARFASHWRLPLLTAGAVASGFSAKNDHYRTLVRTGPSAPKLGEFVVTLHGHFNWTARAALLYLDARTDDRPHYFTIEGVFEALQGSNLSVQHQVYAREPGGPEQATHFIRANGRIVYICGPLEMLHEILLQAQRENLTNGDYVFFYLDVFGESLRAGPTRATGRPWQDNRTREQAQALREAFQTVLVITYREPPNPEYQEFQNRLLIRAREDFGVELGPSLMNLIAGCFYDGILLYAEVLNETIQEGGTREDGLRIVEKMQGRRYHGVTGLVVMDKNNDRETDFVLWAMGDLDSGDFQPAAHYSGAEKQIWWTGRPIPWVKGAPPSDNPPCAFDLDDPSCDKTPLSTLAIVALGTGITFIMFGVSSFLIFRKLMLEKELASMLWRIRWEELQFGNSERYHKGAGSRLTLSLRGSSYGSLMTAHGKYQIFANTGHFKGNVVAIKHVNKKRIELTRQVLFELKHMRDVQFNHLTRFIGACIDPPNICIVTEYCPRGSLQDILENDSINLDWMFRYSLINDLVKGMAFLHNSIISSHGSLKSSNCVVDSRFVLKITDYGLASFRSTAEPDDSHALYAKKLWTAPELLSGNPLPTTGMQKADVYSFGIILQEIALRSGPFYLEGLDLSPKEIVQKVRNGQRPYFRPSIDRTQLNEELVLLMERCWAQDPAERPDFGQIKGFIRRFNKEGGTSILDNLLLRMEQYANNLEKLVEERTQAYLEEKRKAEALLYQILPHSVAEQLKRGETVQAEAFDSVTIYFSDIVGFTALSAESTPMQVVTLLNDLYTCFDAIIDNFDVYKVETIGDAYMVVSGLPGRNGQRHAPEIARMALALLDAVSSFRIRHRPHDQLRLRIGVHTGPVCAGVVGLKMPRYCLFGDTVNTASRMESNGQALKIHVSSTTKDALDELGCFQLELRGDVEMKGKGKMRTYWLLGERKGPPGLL
Sequence of Atrial natriuretic peptide receptor 1 (Homo sapiens) (P16066 whole entry, looked up): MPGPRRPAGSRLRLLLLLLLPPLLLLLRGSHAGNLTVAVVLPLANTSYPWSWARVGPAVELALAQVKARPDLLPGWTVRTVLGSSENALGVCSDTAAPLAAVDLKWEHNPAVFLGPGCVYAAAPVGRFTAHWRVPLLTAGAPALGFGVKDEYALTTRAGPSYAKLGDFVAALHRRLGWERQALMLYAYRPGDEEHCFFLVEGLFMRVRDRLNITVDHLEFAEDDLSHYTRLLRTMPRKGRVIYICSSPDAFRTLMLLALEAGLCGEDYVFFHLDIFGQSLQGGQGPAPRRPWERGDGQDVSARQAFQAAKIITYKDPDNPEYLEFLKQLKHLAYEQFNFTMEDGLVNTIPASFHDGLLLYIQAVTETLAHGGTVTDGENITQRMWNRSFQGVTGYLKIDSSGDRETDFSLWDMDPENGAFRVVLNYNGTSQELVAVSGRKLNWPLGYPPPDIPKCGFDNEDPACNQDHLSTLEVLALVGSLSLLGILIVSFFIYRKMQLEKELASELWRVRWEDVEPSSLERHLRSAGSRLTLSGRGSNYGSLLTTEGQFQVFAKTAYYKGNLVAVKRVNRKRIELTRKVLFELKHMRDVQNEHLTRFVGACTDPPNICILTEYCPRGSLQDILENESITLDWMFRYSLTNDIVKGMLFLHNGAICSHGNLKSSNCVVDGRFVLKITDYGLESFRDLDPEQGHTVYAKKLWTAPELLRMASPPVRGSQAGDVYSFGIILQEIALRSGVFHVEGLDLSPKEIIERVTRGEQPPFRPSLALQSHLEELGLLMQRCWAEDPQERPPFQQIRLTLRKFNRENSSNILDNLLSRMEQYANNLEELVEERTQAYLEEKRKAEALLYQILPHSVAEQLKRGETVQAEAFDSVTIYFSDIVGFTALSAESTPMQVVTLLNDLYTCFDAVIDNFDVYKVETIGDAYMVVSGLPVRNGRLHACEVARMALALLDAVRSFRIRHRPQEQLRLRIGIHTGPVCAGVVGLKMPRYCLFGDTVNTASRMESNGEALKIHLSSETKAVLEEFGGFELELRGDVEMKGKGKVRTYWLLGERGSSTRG
Sequence of Parathyroid hormone/parathyroid hormone-related peptide receptor (Homo sapiens) (Q03431 whole entry, looked up): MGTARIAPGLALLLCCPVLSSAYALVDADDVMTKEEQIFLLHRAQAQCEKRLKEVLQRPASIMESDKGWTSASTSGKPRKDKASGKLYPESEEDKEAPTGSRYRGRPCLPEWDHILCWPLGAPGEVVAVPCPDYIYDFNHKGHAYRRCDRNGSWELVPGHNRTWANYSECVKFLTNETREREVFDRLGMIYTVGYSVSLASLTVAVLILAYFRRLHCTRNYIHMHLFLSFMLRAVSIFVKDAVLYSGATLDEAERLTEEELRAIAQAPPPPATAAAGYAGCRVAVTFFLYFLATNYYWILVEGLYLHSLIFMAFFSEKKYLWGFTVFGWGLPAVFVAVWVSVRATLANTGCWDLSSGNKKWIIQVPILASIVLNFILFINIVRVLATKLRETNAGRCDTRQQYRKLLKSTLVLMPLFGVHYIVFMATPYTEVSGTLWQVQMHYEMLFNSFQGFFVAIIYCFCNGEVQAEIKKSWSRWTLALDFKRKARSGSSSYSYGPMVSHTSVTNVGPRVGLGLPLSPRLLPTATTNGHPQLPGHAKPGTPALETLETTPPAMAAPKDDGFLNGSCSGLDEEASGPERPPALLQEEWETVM
T1 sequence (P78324 whole entry, looked up): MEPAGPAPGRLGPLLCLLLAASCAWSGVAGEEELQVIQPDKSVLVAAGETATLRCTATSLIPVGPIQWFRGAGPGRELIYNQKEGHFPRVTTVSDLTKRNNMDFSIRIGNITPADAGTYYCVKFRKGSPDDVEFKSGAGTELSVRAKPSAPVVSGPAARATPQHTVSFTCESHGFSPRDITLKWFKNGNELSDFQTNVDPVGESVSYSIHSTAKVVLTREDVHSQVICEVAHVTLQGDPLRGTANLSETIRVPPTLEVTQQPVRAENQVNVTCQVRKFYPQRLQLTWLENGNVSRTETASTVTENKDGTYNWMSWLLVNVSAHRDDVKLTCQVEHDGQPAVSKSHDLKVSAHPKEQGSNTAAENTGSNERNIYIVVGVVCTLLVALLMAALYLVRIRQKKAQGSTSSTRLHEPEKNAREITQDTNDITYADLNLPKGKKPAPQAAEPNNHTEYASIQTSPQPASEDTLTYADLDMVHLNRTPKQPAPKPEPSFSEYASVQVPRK
T1 sequence (Q08722 whole entry, looked up): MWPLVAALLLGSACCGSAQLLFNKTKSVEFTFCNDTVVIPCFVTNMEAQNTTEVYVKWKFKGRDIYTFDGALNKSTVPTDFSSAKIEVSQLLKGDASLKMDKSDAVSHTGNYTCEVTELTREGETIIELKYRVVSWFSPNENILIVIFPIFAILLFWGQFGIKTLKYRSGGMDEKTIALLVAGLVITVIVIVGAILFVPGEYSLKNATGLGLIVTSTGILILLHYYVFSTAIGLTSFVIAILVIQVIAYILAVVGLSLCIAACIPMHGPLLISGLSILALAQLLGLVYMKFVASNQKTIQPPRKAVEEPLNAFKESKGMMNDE

| Compound | Potency [1] | Potency [2] | Potency [3] | Potency [4] | Potency [5] | Potency [6] | outcome [7] | Potency [8] |
| --- | --- | --- | --- | --- | --- | --- | --- | --- |
| CC(=O)/C=C1\C(=O)N(C)c2ccccc21 | 9.27 µM (active) | 16.9 µM (active) | 14.7 µM (active) | inactive | inactive | – | – | – |
| O=C1NC(=O)/C(=C/c2ccc3nccnc3c2)S1 | inactive | inactive | inactive | inactive | inactive | inactive | – | – |
| NCCSSCCN | inactive | inactive | inactive | inactive | inactive | inactive | inactive | inactive |
| NCC1OC(O[C@H]2[C@H](O)[C@@H](OC3C(O)C(N)CC(N)C3OC3OC(CO)C(O)C(O)C3N)O[C@@H]2CO)C(N)C(O)C1O (stereo partly drawn) | inactive | inactive | inactive | – | inactive | inactive | inactive | inactive |
| O=[N+]([O-])c1ccc(CSc2ncnc3c2ncn3[C@@H]2O[C@H](CO)[C@@H](O)[C@H]2O)cc1 | inactive | inactive | inactive | inactive | – | inactive | – | inactive |
| CNC(=O)[C@H]1O[C@@H](n2cnc3c(NCc4ccc(N)cc4)ncnc32)[C@H](O)[C@@H]1O | inactive | inactive | inactive | inactive | – | inactive | inactive | inactive |
| CCN(CC)c1ncnc2c1ncn2[C@@H]1O[C@H](COP(=O)(O)OP(=O)(O)C(Br)(Br)P(=O)(O)O)[C@@H](O)[C@H]1O | inactive | inactive | inactive | inactive | inactive | inactive | inactive | inactive |
| CC(C)Cc1ccc([C@H](C)C(=O)O)cc1 | inactive | inactive | inactive | inactive | inactive | inactive | inactive | inactive |
| OC[C@H]1O[C@@H](n2cnc3c(NC4CCCC4)ncnc32)[C@H](O)[C@@H]1O | inactive | inactive | inactive | inactive | inactive | inactive | inactive | inactive |
| Cc1ccc(S(=O)(=O)/C=C/C#N)cc1 | 9.27 µM (active) | inactive | 9.27 µM (active) | – | – | – | inactive | – |
| Nc1ncnc2c1ncn2[C@@H]1O[C@H](COP(=O)(O)OP(=O)(O)OP(=O)(O)OP(=O)(O)OC[C@@H]2O[C@H](n3cnc4c(N)ncnc43)[C@@H](O)[C@H]2O)[C@@H](O)[C@H]1O | inactive | inactive | inactive | inactive | inactive | inactive | inactive | inactive |
| CCCC1(C)C(C#N)(C#N)C1(C#N)C#N | 5.85 µM (active) | 8.49 µM (active) | 4.65 µM (active) | – | – | – | – | inactive |
| CC(COc1ccc(/C=C/c2ccccc2)cc1)[N+](C)(C)C (stereo not drawn) | inactive | inactive | inactive | – | – | – | – | inactive |
| CC(C)(C)c1ccc(S(=O)(=O)/C=C/C#N)cc1 | 6.56 µM (active) | 12 µM (active) | 7.36 µM (active) | inactive | inactive | – | inactive | inactive |
| CN1CCc2cc(NC(=O)Nc3cccnc3)ccc21 | – | inactive | inactive | inactive | inactive | inactive | inactive | inactive |
| COc1cc2c(CCNC(C)=O)c[nH]c2cc1Cl | – | inactive | inactive | inactive | inactive | inactive | inactive | inactive |
| O=C(O)c1cc(=O)c2ccccc2[nH]1 | – | inactive | inactive | inactive | inactive | inactive | inactive | – |
| O=C1/C(=C/c2ccsc2)CC/C1=C\c1cccs1 | 1.47 µM (active) | 6.01 µM (active) | – | inactive | inactive | inactive | – | inactive |
| CCCCCCCCCCCCCCCC(=O)NCC(COP(=O)([O-])OCC[N+](C)(C)C)OCC (stereo not drawn) | inactive | – | inactive | – | – | – | – | inactive |
| O=C1O/C(=C/Br)CCC1c1cccc2ccccc12 (stereo not drawn) | 16.5 µM (active) | 19 µM (active) | 11.7 µM (active) | – | – | – | – | inactive |
| CCCCC#Cc1nc(NC)c2ncn([C@@H]3O[C@H](CO)[C@@H](O)[C@H]3O)c2n1 | inactive | – | inactive | – | inactive | inactive | inactive | inactive |
| C[C@@H](CN1CCC(Cc2ccccc2)CC1)[C@@H](O)c1ccc(O)cc1 | – | inactive | inactive | inactive | – | inactive | inactive | – |
| CC(C)ON([C@@H](C(=O)NO)C(C)C)S(=O)(=O)c1ccc(-c2ccccc2)cc1 | inactive | inactive | inactive | – | – | – | – | inactive |

From PubChem BioAssay (NCATS)
